This is an account of results in PubChem BioAssay.

A short description of assay [1]: A549 cell viability effects, profiling panel, calcein-AM fluorescence, 48 h, basal (AID 1162). Note: test concentration not given here. To be noted: higher = more signal.
Assay [2] can be described thus: adipocyte viability effects, profiling panel, cell-based, 3T3-L1 adipocytes, calcein-AM fluorescence, 48 h, basal (AID 1163). Note: test concentration not given here. To be noted: 3T3-L1 adipocytes viability, higher = more signal.
The nature of assay [3]: HepG2 cell viability effects, profiling panel, calcein-AM fluorescence, 48 h, basal (AID 1164). Note: test concentration not given here. To be noted: higher = more signal.
Assay [4] in a line: MM1S cell viability effects, profiling panel, calcein-AM fluorescence, 48 h, basal (AID 1165).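 Note: viability of MM1S multiple myeloma cells under basal unstimulated conditions; test concentration not given here.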 To be noted: higher = more signal.
Assay [5] in a line: basal RPMI8226 viability, no added stimulus, profiling panel, cell-based, calcein-AM fluorescence, 48 h, PK04 Diversity Set (AID 1166).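 Note: cells grown under basal conditions without added stimulus; test concentration not given here.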 To be noted: RPMI8226 myeloma viability, higher = more signal.
A short description of assay [6]: basal HepG2 mitochondrial membrane potential changes, profiling panel, cell-based, JC-1 fluorescence, 24 h, 100 nL compound (AID 1167). Note: test concentration not given here. To be noted: higher = more signal.
A short description of assay [7]: basal 3T3-L1 adipocyte mitochondrial potential changes, profiling panel, cell-based, JC-1 fluorescence, 3T3-L1 adipocytes, 24 h, 100 nL compound (AID 1168). Note: test concentration not given here. To be noted: JC-1 mitochondrial fluorescence, higher = more signal, called active from +8 up or from −8 down.
Assay [8] is described as follows: basal RPMI8226 mitochondrial membrane potential changes, profiling panel, cell-based, JC-1 fluorescence, 24 h, 100 nL compound (AID 1169). Note: test concentration not given here. To be noted: RPMI8226 myeloma, JC-1 mitochondrial potential fluorescence, higher = more signal.
Assay [9] is described as follows: basal MM1S mitochondrial membrane potential changes, profiling panel, cell-based, JC-1 fluorescence, 24 h, 100 nL compound (AID 1170). Note: test concentration not given here. To be noted: higher = more signal.
Assay [10] is described as follows: A549 lung cancer cell viability effects, profiling panel, resazurin fluorescence, 24 h, PK04 Diversity Set (AID 1171). Note: test concentration not given here. To be noted: higher = more signal, called active from +8 up or from −8 down. A general note: Alamar Blue is a resazurin reagent that responds to reducing activity.
Assay [11] can be described thus: HepG2 liver cancer cell viability effects, profiling panel, resazurin fluorescence, 24 h, PK04 Diversity Set (AID 1172). Note: test concentration not given here. To be noted: higher = more signal.
Assay [12] in a line: basal S. cerevisiae growth modulation, no modifier, primary screen, OD600, strain BY4716, 24 h, basal condition (AID 1173). To be noted: OD600, 24 h, higher = more signal, called active from +8 up or from −8 down.
Assay [13] is described as follows: MM1S myeloma cell viability, profiling panel, resazurin fluorescence, basal, 24 h, PK04 Diversity Set (AID 1174).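 Note: MM1S multiple myeloma cell line; test concentration not given here.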 To be noted: higher = more signal, called active from +8 up or from −8 down.
Assay [14] has as its target Dihydroorotate dehydrogenase (quinone), mitochondrial (Plasmodium falciparum (isolate 3D7)) (UniProt Q08210). As to the kind of experiment: PfDHODH enzyme inhibitors, primary screen, biochemical, C-terminal His tag, absorbance 600 nm (AID 1175).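 Note: recombinant parasite enzyme with a five histidine tag at its C terminus; test concentration not given here.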 To be noted: DCIP absorbance 600 nm, higher = more signal, called active from +8 up or from −8 down.
The nature of assay [15]: P. aeruginosa biofilm formation inhibitors, primary screen, strain PAO1, LB-PBS medium, absorbance 600 nm (AID 1176). Note: test concentration not given here. To be noted: P. aeruginosa PAO1 growth/biofilm, A600, 12 h; higher = more signal.
Assay [16] in a line: S. cerevisiae RM11-1a growth modifiers, primary screen, strain RM11-1a, OD600, basal, 24 h (AID 1177).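 Note: cultures grown under basal conditions with no added stressor; test concentration not given here.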 To be noted: OD600, 24 h, higher = more signal, called active from +8 up or from −8 down.
Assay [17] in a line: E. coli acrAB mutant growth effects, primary screen, E. coli filamentation inducers, strain DRC39, OD650, 24 h (AID 1178).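 Note: growth measured as culture turbidity by optical density at 650 nm; test concentration not given here.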 To be noted: higher = more signal, called active from +8 up or from −8 down.
A short description of assay [18]: E. coli acrAB mutant growth effects, primary screen, E. coli filamentation inducers, strain DRC39, OD650, 48 h (AID 1179).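 Note: screen aims at cell division blockers that make cells filament.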 To be noted: E. coli DRC39 delta-acrAB growth, higher = more signal, called active from +8 up or from −8 down.
Assay [19] can be described thus: RPMI8226 myeloma cell viability, profiling panel, resazurin fluorescence, basal, 24 h, PK04 Diversity Set (AID 1180).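 Note: RPMI8826 multiple myeloma cell line at 5000 cells per well; test concentration not given here.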 To be noted: higher = more signal.
In assay [20] the target is E3 ubiquitin-protein ligase XIAP (Homo sapiens) (UniProt P98170). As to the kind of experiment: XIAP binders, primary screen, biophysical, small-molecule microarray, fluorescence 635 nm (AID 1181).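 Note: score merges 667 nm emission and signal to noise over triplicate slides.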 To be noted: small-molecule microarray binding, higher = more signal.
Chain of E3 ubiquitin-protein ligase XIAP (Homo sapiens) (P98170 whole entry, looked up): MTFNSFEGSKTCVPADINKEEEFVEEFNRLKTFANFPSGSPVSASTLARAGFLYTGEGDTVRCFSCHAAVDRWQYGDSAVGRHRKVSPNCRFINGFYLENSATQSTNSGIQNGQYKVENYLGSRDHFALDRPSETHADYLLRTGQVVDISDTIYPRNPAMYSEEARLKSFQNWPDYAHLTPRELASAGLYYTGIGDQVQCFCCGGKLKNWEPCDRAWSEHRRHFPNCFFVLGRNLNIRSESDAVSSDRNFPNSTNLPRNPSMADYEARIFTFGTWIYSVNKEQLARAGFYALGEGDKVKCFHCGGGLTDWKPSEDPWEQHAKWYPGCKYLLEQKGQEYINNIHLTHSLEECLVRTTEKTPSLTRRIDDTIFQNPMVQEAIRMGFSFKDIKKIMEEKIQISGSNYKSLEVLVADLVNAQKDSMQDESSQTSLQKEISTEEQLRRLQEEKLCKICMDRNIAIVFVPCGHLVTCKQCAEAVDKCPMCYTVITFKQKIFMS

Calls of active or inactive are those of the source. Unless noted, the rule behind the calls is not given here.

Chain of Dihydroorotate dehydrogenase (quinone), mitochondrial (Plasmodium falciparum (isolate 3D7)) (Q08210 whole entry, looked up): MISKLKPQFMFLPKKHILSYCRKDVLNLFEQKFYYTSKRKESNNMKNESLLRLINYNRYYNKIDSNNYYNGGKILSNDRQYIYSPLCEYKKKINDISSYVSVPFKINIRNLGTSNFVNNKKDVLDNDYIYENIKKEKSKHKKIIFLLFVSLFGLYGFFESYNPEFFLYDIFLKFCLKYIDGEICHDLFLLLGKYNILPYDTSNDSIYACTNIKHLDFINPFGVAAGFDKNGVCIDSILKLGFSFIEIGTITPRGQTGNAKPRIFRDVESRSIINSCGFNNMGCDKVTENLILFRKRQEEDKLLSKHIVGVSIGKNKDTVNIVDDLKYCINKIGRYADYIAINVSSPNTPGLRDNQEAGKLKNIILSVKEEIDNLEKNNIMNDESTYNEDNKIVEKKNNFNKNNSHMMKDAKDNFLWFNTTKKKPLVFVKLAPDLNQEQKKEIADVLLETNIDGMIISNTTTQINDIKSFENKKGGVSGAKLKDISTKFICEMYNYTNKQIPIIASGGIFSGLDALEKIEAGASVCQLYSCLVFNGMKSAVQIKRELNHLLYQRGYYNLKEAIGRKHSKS

For the compound `COc1ccc([Si](C)(C)[C@@H]2[C@@H](CCO)O[C@]3(C(=O)N(Cc4cccc(N5C(=O)c6ccccc6Oc6ccccc65)c4)c4ccccc43)[C@H]2C)cc1`, the z-score in assay [1] is -0.799; in assay [2] it was -0.472; in [3], -3.38; in [4], -1.89; in assay [5] it was -4.32; in assay [6], -0.192. The z-score was 0.614 (inactive) in assay [7]; -0.954 in assay [8]; -1.82 in [9]; -1.82 (inactive) in assay [10]; -1.11 in assay [11]; 1.02 (inactive) in assay [12]. The z-score was -4.32 (inactive) in [13]; 1.64 (inactive) in [15]; 5.08 (inactive) in assay [16]; 1.89 (inactive) in assay [17]; 1.48 (inactive) in assay [18]; -2.95 in assay [19]. For the same compound, the composite z-score is 0.786 (inactive) in [14] and -0.177 in assay [20].

As to `O=C1OCC=C[C@H]2OC34C=CCN(Cn5nnc6ccccc65)C(=O)[C@H]3N(CCCCCCO)C(=O)[C@@H]4[C@@H]12` (stereo not given in full), the z-score was -0.4 in assay [1]; 0.352 in assay [2]; 0.226 in assay [3]; 1.15 in assay [4]; 0.447 in assay [5]; -0.688 in assay [6]. Also, the z-score in assay [7] was -0.0324 (inactive); in [8], -0.638; in [9], -0.467; in assay [10] it was -0.402 (inactive); in [11], -0.214; in assay [12], -0.344 (inactive). Also, the z-score in assay [13] is 0.0473 (inactive); in [15] it was 0.481 (inactive); in [16] it was -0.91 (inactive); in [17], 0.239 (inactive); in assay [18] it was 0.163 (inactive); in [19], -0.134. The composite z-score in [14] was -1.32 (inactive); in assay [20], 0.233.

Consider `CCCC[C@@H]1C[C@H]1[C@@H](NC(=O)c1ccccc1)c1ccc(Cl)cc1`, for which the z-score is -1.35 in [1]; -0.847 in assay [2]; -1.17 in assay [3]; -1.23 in assay [4]; -1.45 in assay [5]; 0.229 in assay [6]. Besides, the z-score was -1.6 (inactive) in assay [7]; -0.852 in assay [8]; -1.19 in assay [9]; 2.09 (inactive) in assay [10]; 1.18 in [11]; 0.127 (inactive) in assay [12]. The z-score was 0.696 (inactive) in assay [13]; 0.495 (inactive) in [15]; -0.359 (inactive) in assay [16]; -1.11 (inactive) in assay [17]; -0.324 (inactive) in assay [18]; 1.51 in assay [19]. For the same compound, the values for the composite z-score in assay [14] and in assay [20] were -0.402 (inactive) and 0.0049, respectively.

Regarding `CCOC(=O)C1=CC[C@@H](c2ccc([N+](=O)[O-])cc2)N(S(=O)(=O)c2ccc(C)cc2)[C@H]1c1ccccc1`, the z-score in assay [1] was -0.143; in assay [2] it was -0.786; in [3] it was 0.239; in assay [4], -0.767; in assay [5] it was -0.281; in assay [6], 2.35. Also, the z-score is -0.233 (inactive) in assay [7]; 1.21 in [8]; -1.25 in assay [9]; 0.807 (inactive) in [10]; 0.468 in assay [11]; 2.52 (inactive) in assay [12]. In addition, the z-score in [13] is 0.541 (inactive); in assay [15] it was 0.229 (inactive); in assay [16], 0.901 (inactive); in assay [17], -0.72 (inactive); in assay [18], -0.445 (inactive); in assay [19] it was 0.546. In addition, the composite z-score in assay [14] is 0.914 (inactive); in assay [20], -0.124.

With `CC(=O)NCCCC[C@@H]1NC(=O)[C@@H]2C[C@H](C(=O)O)[C@H](c3ccc(O)cc3)N2C1=O`, the z-score in [1] was 0.0665; in [2], 0.384; in [3], -0.552; in assay [4], 0.421; in assay [5], -0.105; in [6] it was -1.14. Further, the z-score in assay [7] was -0.352 (inactive); in assay [8], 0.667; in [9] it was 0.237; in [10], -0.179 (inactive); in [11], -0.253; in assay [12] it was 0.929 (inactive). The z-score was 0.699 (inactive) in assay [13]; -0.819 (inactive) in [15]; 0.88 (inactive) in assay [16]; 0.0763 (inactive) in assay [17]; -0.301 (inactive) in [18]; 0.517 in assay [19]. Besides, the composite z-score is 0.435 (inactive) in assay [14] and -0.0796 in assay [20].

Regarding `C=C(COC)/C(=C/C[C@@H](OC(=O)c1ccncc1)c1ccc(OCCO)cc1)c1cnc2ccccc2c1`, the z-score in assay [1] was 0.101; in assay [2] it was 1.48; in assay [3], -0.0465; in [4] it was -0.289; in assay [5], -0.594; in [6], 1.86. The z-score in assay [7] is -0.892 (inactive); in assay [8] it was 0.674; in [9], 0.464; in assay [10] it was 0.549 (inactive); in [11] it was 0.564; in assay [12] it was -1.17 (inactive). Further, the z-score in [13] is 0.354 (inactive); in assay [15], -0.0221 (inactive); in assay [16] it was -0.0819 (inactive); in [17], 0.595 (inactive); in assay [18], 0.436 (inactive); in [19], 0.621. The results for the composite z-score in assay [14] and in assay [20] were -6.09 (inactive) and 0.0566, respectively.

Take `CC1CC/C=C\[C@H]2OC34C=CCN(c5ccc6ccccc6c5)C(=O)[C@H]3N(C(CO)C(C)C)C(=O)[C@@H]4C2C(=O)O1` (stereo not given in full): the z-score in [1] is 0.534; in assay [2], -0.443; in assay [3] it was 0.468; in assay [4], 0.36; in [5] it was 0.251; in assay [6] it was 0.356. The z-score in assay [7] was -0.328 (inactive); in assay [8], 0.145; in assay [9], -0.158; in assay [10], -0.294 (inactive); in [11], -0.452; in [12], -0.0979 (inactive). For the same compound, the z-score was -0.241 (inactive) in assay [13]; -0.332 (inactive) in [15]; -0.319 (inactive) in [16]; 0.0932 (inactive) in [17]; 0.154 (inactive) in [18]; -0.315 in assay [19]. The composite z-score was -2.17 (inactive) in assay [14] and 0.558 in assay [20].

In the case of `C=C(C(=O)CC[C@H](OC(C)=O)c1cccc(OCCO)c1)C(C)C`, the z-score in assay [1] is -0.271; in assay [2], 0.8; in assay [3] it was -0.979; in assay [4], -0.624; in [5], -0.814; in assay [6], -1.1. Besides, the z-score in assay [7] was 0.113 (inactive); in assay [8], -0.427; in assay [9], 0.89; in [10] it was -0.62 (inactive); in [11], -1.23; in assay [12], -0.105 (inactive). Besides, the z-score in assay [13] is -0.748 (inactive); in assay [15], -0.411 (inactive); in [16], 0.0297 (inactive); in [17], -1.04 (inactive); in assay [18], -0.86 (inactive); in assay [19], -0.559. The composite z-score was -0.781 (inactive) in assay [14] and 0.0454 in assay [20].
